The panel holds about 83,000 compounds, 20% with a hit somewhere; the sample as a whole holds those more often.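 Interpretation: 100, growth as untreated; towards 0, rising growth inhibition; 0, no net growth; 0 to -100, cell death. Compounds scoring below 10 were considered active.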 The source made the active and inactive calls.
System: NCI-H460 lung
Assay: NCI-60 one-dose screen, 48 h (100 = growth as untreated, 0 = no growth, -100 = all killed)
Settings: 10 µM unless noted

Row | Compound | growth
1 | c1csc(C2=NN3C(C2)c2ccccc2OC3c2ccncc2)c1 (centres undefined) | 100% (inactive)
2 | CC1=CC(C)(C)Nc2ccc(Cc3ccc4c(c3)C(C)=CC(C)(C)N4)cc21 | 104% (inactive)
3 | CCCCn1c(-c2ccc(C(=O)O/N=C(\N)c3ccc4ccccc4c3)cc2)nc(-c2ccccc2)c1-c1ccccc1 | 26.3% (inactive)
4 | O=C(Nc1ccc(Cl)cc1)c1cc2cc(F)ccc2cc1O | 7.11% (active)
5 | Cn1cc(-c2nonc2-c2cn(C)c3ccc(F)cc23)c2cc(F)ccc21 | 49.9% (inactive)
6 | CCN(CC)S(=O)(=O)c1ccc(OC)c(NC(=O)c2[nH]c(C)c3c2CCCCC3=O)c1 | 53.4% (inactive)
7 | COc1cccc(-c2nc3sccn3c2-c2ccnc(NCCCNS(=O)(=O)c3cccc(F)c3)c2)c1 | 44.9% (inactive)
8 | COc1cc(/C=C/c2cc(/C=C/c3ccc(O)c(OC)c3)n(-c3c(C)cccc3C)c(=O)n2)ccc1O | 7.91% (active)
9 | COc1cccc(-c2nc(SCC(=O)Nc3ccc(C(=O)/C=C/c4ccc(OC)c(OC)c4)cc3)[nH]c(=O)c2C#N)c1 | 94.7% (inactive)
10 | Cc1cc(C)c2nc3nc(C)cc(C)c3c(N)c2c1 | -2.37% (active)
11 | FC(F)(F)c1ccc(-c2cn3nc(-c4c[nH]c5ccc(Br)cc45)sc3n2)cc1 | 100% (inactive)
12 | CC(=O)O[C@H]1[C@@H]2OC(=O)C(CSc3ccccc3)[C@@H]2C[C@H]2O[C@]2(C)CC/C=C(\C)CCC[C@@H]1C (some centres undefined) | 42.3% (inactive)
13 | Cc1cc(C)nc(SC2=C(Nc3ccc(O)cc3)C(=O)N(Cc3ccccc3)C2=O)n1 | 85.3% [40 µM] (inactive)
14 | COC(=O)c1ccc(Cn2cnc3c(N)ncnc32)cc1 | 115% (inactive)
15 | CCOc1nc(-c2ccccc2)cc2c(O)c(C(=O)O)[nH]c(=O)c12 | 102% (inactive)
16 | COc1ccc(Nc2nc(SC)nc(-c3cccc([N+](=O)[O-])c3)c2C#N)cc1 | 30.4% (inactive)
17 | CN(C)[C@@H]1C(=O)C(C(=O)NCc2nc3[nH]cnc(=S)c3[nH]2)=C(O)[C@@]2(O)C(=O)C3=C(O)c4c(O)cccc4[C@@](C)(O)[C@H]3C[C@@H]12 | 63.8% (inactive)
18 | CCOC(=O)c1sc2nc(-c3cccc(O)c3)nc(N3CCOCC3)c2c1C | 68.2% (inactive)
19 | O=C1/C(=C/c2ccccc2)SC(=S)N1CCc1ccc(O)cc1 | 99.4% (inactive)
20 | OCC(O)c1nc2ccc3[nH]ncc3c2c2c1CCCC2 (centres undefined) | 5.14% (active)

Row | Compound | growth
21 | CC[C@@H]1O[C@H](O[C@@H](c2cnc[nH]2)[C@H](NC(=O)c2nc([C@H](CC(N)=O)NC[C@@H](N)C(N)=O)nc(N)c2C)C(=O)N[C@H](C)[C@H](O)[C@H](C)C(=O)N[C@@H](C(=O)NCCc2nc(-c3nc(C(=O)NCCCCN=C(N)N)cs3)cs2)[C@@H](C)O)[C@H](O[C@@H]2O[C@H](CO)[C@H](O)[C@H](OC(N)=O)[C@@H]2O)[C@H](C)[C@@H]1C | 12.5% (inactive)
22 | COc1cc2c(cc1-c1c(C)noc1C)ncc1nc(C3CCC(F)(F)CC3)n([C@H](C)COC(F)F)c12 | 56.4% (inactive)
23 | O=C1c2c(O)cc(O)cc2-c2c(-c3ccc(O)cc3)oc3cc(O)cc1c23 | 10% (inactive)
24 | CCN1CCN(c2nc(NCCNc3ccnc4cc(Cl)ccc34)c3ccccc3n2)CC1 | 1.75% (active)
25 | O=S(=O)(Nc1ccc(Br)c(Cl)c1)c1ccc(-c2cnc(C3CC3)o2)cc1 | 11.9% (inactive)
26 | Cc1nn(-c2cc(=O)[nH]c3ccc(Cl)cc23)c(N)c1C#N | 101% (inactive)
27 | Clc1ccc2c(NCCCCNc3nc(N4CCOCC4)nc4ccccc34)ccnc2c1 | 4.54% (active)
28 | CCOc1nc(-c2ccccc2)cc2c(O)c(C(=O)N/N=C/c3ccc(O)cc3O)[nH]c(=O)c12 | 61.6% (inactive)
29 | O=C(O)c1ccc(NC(=O)c2ccc(-c3cccc([N+](=O)[O-])c3)o2)cc1 | 102% (inactive)
30 | Cc1ccc(NS(=O)(=O)c2ccc(-c3cnc(C4CC4)o3)cc2)cc1C | 12.3% (inactive)
31 | O=c1ccccc(-c2ccc(-c3ccco3)cc2)c1O | 2.15% (active)
32 | CC(C)CC1C(=O)N2CCC[C@H]2C2(O)O[C@](NC(=O)C3C=C4c5cccc6[nH]c(Br)c(c56)C[C@H]4N(C)C3)(C(C)C)C(=O)N12 (some centres undefined) | 57.2% (inactive)
33 | C=CC(=O)Nc1cccc(-c2nc(SC)nc(NCCN3CCOCC3)c2C#N)c1 | 101% (inactive)
34 | CC(C)c1c(C(=O)c2ccccc2)c(-c2ccccc2)c(-c2ccc(F)cc2)n1CC[C@@H](O)C[C@@H](O)CC(=O)O | 87.5% (inactive)
35 | O=S(=O)(Nc1ccc(NS(=O)(=O)c2ccccc2)c(Cl)c1)c1ccccc1 | 102% (inactive)
36 | O=C(N=Nc1c(O)[nH]c2ccccc12)c1cc(-c2ccccc2)on1 | 102% (inactive)
37 | O=C1NC(=S)NC(=O)C1CC(=O)n1c(-c2ccccc2)nc2ccccc21 | 101% (inactive)
38 | Cn1c(O)c(N=NC(=O)c2cc(-c3ccccc3)on2)c2ccccc21 | 100% (inactive)
39 | CN1CCN(Cc2ccc(NC(=O)c3cncc(C#Cc4cncn5ccnc45)c3)cc2C(F)(F)F)CC1 | 64.3% (inactive)
